Screens deposited in PubChem by National Center for Advancing Translational Sciences (NCATS).
ELG1 genotoxic – genotoxicity induction in ELG1-luciferase HEK293T cells; HEK293T ELG1-luciferase reporter, luminescence, 16 h; Potency, µM (top dose mostly 46 µM), hits mostly activators; 330,000 tested, 1.3% active; AID 504466; also: nearly all actives have a fitted effect of over 60% in size
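After overnight (16 hr) compound treatment at 37 °C, ELG1-luciferase HEK293T cells were lysed with ONE-Glo; luminescence quantified 30 min later at room temperature.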
NPC1 promoter act – activators of NPC1 promoter; Huh7 NPC1 promoter luciferase reporter, 24 h; Potency, µM (titrated, usually from 9.22 µM), actives largely listed as activators; 320,000 tested, 2.4% active; AID 485313; also: nearly all actives have a fitted effect of over 60% in size
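Stably transfected Huh7 (NPC1 promoter→luciferase), 1500 cells/well in Opti-MEM + 10% FBS, 2 h settle, then compound 24 h at 37 °C. Luminescence after 10 min with Amplite reagent.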
uPA generation – blocks generation of uPA at the cell surface; cell surface uPA generation assay, qHTS; Potency, µM (series often up to 38.3 µM), actives largely listed as inhibitors; 330,000 tested, 0.31% active; AID 540303; active = well fitted inhibition curve with a large enough effect; inconclusive = small, poorly fitted or top-dose-only effect; inactive = no such curve, though single readings can be large or run the other way; tested in mouse RAW 264.7 cells; also: nearly all actives have a fitted effect of over 55% in size
Rab9 promoter act – Rab9 promoter activation | Huh7 Rab9 promoter-luciferase reporter, luminescence, 24 h | Potency, µM (top dose mostly 9.22 µM), most hits filed as activators | 320,000 tested, 2.8% active | AID 485297; also: nearly all actives have a fitted effect of over 60% in size
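Luciferase signal after 10 min detection reagent at ambient indicates Rab9 promoter upregulation; stably transfected Huh7 cells were treated 24 h with compound in DMSO at 37 °C, 5% CO2.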
FLuc modulator – firefly luciferase modulation, counter-screen for miR-21 project; purified FLuc, Km substrates, luminescence inhibition; Potency, µM (highest dose often 57.5 µM), usual class: inhibitors; 360,000 tested, 6.9% active; AID 588342; also: nearly all actives have a fitted effect of over 55% in size
Target sequence (P08659 whole entry, looked up): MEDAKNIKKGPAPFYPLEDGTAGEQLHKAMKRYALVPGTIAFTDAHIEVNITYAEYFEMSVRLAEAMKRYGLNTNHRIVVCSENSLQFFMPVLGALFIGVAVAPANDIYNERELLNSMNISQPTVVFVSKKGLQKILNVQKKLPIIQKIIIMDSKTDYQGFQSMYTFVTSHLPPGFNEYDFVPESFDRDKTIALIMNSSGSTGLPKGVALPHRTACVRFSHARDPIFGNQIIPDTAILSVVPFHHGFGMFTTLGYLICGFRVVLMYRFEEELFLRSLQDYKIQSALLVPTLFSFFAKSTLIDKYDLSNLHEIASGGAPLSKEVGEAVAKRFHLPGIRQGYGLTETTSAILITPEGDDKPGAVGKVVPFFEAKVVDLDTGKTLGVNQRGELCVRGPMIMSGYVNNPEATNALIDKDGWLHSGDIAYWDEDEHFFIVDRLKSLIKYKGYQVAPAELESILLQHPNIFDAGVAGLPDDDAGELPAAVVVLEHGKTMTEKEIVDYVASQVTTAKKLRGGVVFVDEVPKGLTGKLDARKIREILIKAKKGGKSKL
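Biochemical qHTS of compounds, final roughly 60 µM downward over six points, against 10 nM purified firefly luciferase using Km concentrations of substrates (10 uM D-luciferin, 10 uM ATP) in Tris acetate pH 7.5 buffer; luminescence output.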
SMN2 splice up – enhancers of SMN2 splice variant expression; HEK293 SMN2-luciferase splicing reporter, luminescence, 30-36 h; 210,000 tested, 2.8% active; Potency, µM (series often up to 46.1 µM), actives largely listed as activators; also: nearly all actives have a fitted effect of over 55% in size
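HEK293 cells carry an SMN2 minigene-luciferase reporter in which exon 7 inclusion puts luciferase in frame. Cells were seeded at 2000 cells/well, attached for 10-12 hours, then exposed to compounds for 30-36 hours at 37C before ONE-Glo luminescence.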
Hits are given with their value. Only some compounds are listed: those with a hit (about 7.3% of all), similar ones and a draw of the others. Unless noted, calls follow the shape of the dose curve; as a rule, active = well fitted curve in the direction sought with a large enough effect; inconclusive = small, poorly fitted or top-dose-only effect, or another doubt; inactive = no such curve, though single readings can be large; an effect the other way counts as inactive or inconclusive.

What do the screens show for `O=Cc1cc(N=Nc2cccc(C(=O)O)c2)ccc1O`?
ELG1 genotoxic: inactive; NPC1 promoter act: inconclusive; uPA generation: inactive; Rab9 promoter act: inconclusive; FLuc modulator: 10.7µM; SMN2 splice up: inactive

What do the screens show for `CC(/C=C1\SC(=S)N(CCC(=O)Nc2ccccc2O)C1=O)=C\c1ccccc1`?
ELG1 genotoxic: inactive; NPC1 promoter act: inactive; uPA generation: inactive; Rab9 promoter act: inactive; FLuc modulator: inactive

What do the screens show for `CCCCc1ccc(NC(=O)CSc2nc3ccccc3nc2N2CCCCC2)cc1`?
FLuc modulator: inactive; SMN2 splice up: inactive

What do the screens show for `Clc1ccc(-n2ncc3c(NCc4ccco4)ncnc32)cc1`?
ELG1 genotoxic: inactive; NPC1 promoter act: inconclusive; uPA generation: inactive; Rab9 promoter act: 2.5µM; FLuc modulator: 6µM; SMN2 splice up: inactive

What do the screens show for `Cc1[nH]c2ccccc2c1/C=C(\C#N)C(=O)NC1CC1`?
ELG1 genotoxic: inconclusive; NPC1 promoter act: inconclusive; uPA generation: inactive; Rab9 promoter act: inconclusive; FLuc modulator: 17µM

How did CCOC(=O)c1ccc(NC(=O)C(Cc2ccccc2)NS(=O)(=O)c2ccc(Br)s2)cc1 (centres undefined) do in these assays?
FLuc modulator: inactive; SMN2 splice up: inactive

What do the screens show for `CCOc1ccc(-n2c(SCC(=O)NCC3CCCO3)nc3c([nH]c4ccccc43)c2=O)cc1` (centres undefined)?
FLuc modulator: inactive

How did Nc1cc(=O)[nH]c2nnc(SCC(=O)Nc3cccc4ccccc34)n12 do in these assays?
ELG1 genotoxic: inactive; NPC1 promoter act: inactive; uPA generation: inactive; Rab9 promoter act: inactive; FLuc modulator: inactive

How did Cc1cc(C)n(CCc2nc3c4ccccc4nc(N4CCN(c5ccc(F)cc5)CC4)n3n2)n1 do in these assays?
FLuc modulator: inactive; SMN2 splice up: inactive

How did CC1CCC(NC(=O)CNC(=O)c2cccs2)CC1 (centres undefined) do in these assays?
ELG1 genotoxic: inconclusive; NPC1 promoter act: inconclusive; uPA generation: inactive; Rab9 promoter act: 4µM; FLuc modulator: inconclusive

How did O=c1c(N2CCc3ccccc3C2)csc2ccc(F)cc12 do in these assays?
FLuc modulator: 6.01µM

What do the screens show for `CN(C)c1ccc(NC(=O)Nc2cccc(Cl)c2)cc1`?
ELG1 genotoxic: inconclusive; NPC1 promoter act: 2.2µM; Rab9 promoter act: 1.8µM; FLuc modulator: 1.3µM; SMN2 splice up: 13µM

Results for CCOC(=O)Cc1c(C)nc2cc(-c3ccc(Cl)cc3)[nH]n2c1=O ?
ELG1 genotoxic: inconclusive; NPC1 promoter act: inactive; uPA generation: inactive; Rab9 promoter act: inactive; FLuc modulator: inconclusive; SMN2 splice up: inactive

How did COc1ccc(/C=C2\CCC(C3CCCC3)C2=O)cc1Cn1nc(C)cc1C (centres undefined) do in these assays?
ELG1 genotoxic: inactive; NPC1 promoter act: inactive; uPA generation: inactive; Rab9 promoter act: inactive; FLuc modulator: inconclusive; SMN2 splice up: inactive

What do the screens show for `CCN(CC)S(=O)(=O)c1cccc(-c2nc3n(n2)Cc2ccccc2-3)c1`?
ELG1 genotoxic: inactive; NPC1 promoter act: inconclusive; uPA generation: inactive; Rab9 promoter act: inconclusive; FLuc modulator: 12µM; SMN2 splice up: inactive

What do the screens show for `Cc1nnc(SCc2cccc(CSc3nnc(C)s3)c2)s1`?
ELG1 genotoxic: inconclusive; NPC1 promoter act: inconclusive; uPA generation: inactive; Rab9 promoter act: inconclusive; FLuc modulator: inconclusive; SMN2 splice up: inactive

Results for O=C(CSC1=NCCS1)Nc1ccc(S(=O)(=O)NC2CCCCC2)cc1 ?
ELG1 genotoxic: inactive; NPC1 promoter act: inactive; Rab9 promoter act: inactive; FLuc modulator: inactive; SMN2 splice up: inactive

Results for CCCCCOC(=O)CSc1ncnc2c1sc1nc(N3CCOCC3)c3c(c12)CCCC3 ?
FLuc modulator: inactive; SMN2 splice up: inactive

How did N#Cc1c2n(c3c(N)ncnc13)CCCCC2 do in these assays?
ELG1 genotoxic: inactive; NPC1 promoter act: inactive; uPA generation: inactive; Rab9 promoter act: inactive; FLuc modulator: inactive

What do the screens show for `Cc1ccccc1NC(=S)NNC(=O)c1ccoc1C`?
ELG1 genotoxic: inactive; NPC1 promoter act: inconclusive; uPA generation: inactive; Rab9 promoter act: inconclusive; FLuc modulator: inactive; SMN2 splice up: inactive

Results for Cc1cc(C)cc(C(=O)Nc2nnc(SCC(=O)NCC3CCCO3)s2)c1 (centres undefined) ?
ELG1 genotoxic: inactive; NPC1 promoter act: inactive; uPA generation: inactive; Rab9 promoter act: inactive; FLuc modulator: inconclusive

What do the screens show for `Cc1ccc(-c2nc(Nc3ccccc3)n[nH]2)cc1`?
ELG1 genotoxic: 0.65µM; NPC1 promoter act: 0.89µM; uPA generation: inactive; Rab9 promoter act: 0.71µM; FLuc modulator: 1.7µM; SMN2 splice up: 3.5µM

How did O=C(O)c1ccccc1NC(=O)c1cc2ccccc2oc1=O do in these assays?
ELG1 genotoxic: inconclusive; NPC1 promoter act: 3.5µM; uPA generation: inconclusive; Rab9 promoter act: 2.8µM; FLuc modulator: 7.6µM

How did CCNC(=O)Nc1ccc(-n2nc(C)c(C(=O)OCC)c2C)nc1 do in these assays?
ELG1 genotoxic: inactive; NPC1 promoter act: inactive; uPA generation: inactive; Rab9 promoter act: inactive; FLuc modulator: inactive; SMN2 splice up: inactive

How did O=C(COC(=O)C1CCCCC1)NCCc1ccccc1 do in these assays?
ELG1 genotoxic: inactive; NPC1 promoter act: inactive; uPA generation: inactive; Rab9 promoter act: inactive; FLuc modulator: 17µM; SMN2 splice up: inactive

Results for COc1cc(OC)c(N(C)C(=O)CSc2c3c(nc4ccc(Cl)cc24)CCCC3)cc1Cl ?
FLuc modulator: inactive; SMN2 splice up: inactive

Results for O=C(N/N=C/c1ccc[nH]1)c1ccc(Cl)cc1 ?
ELG1 genotoxic: inactive; NPC1 promoter act: inactive; uPA generation: inactive; Rab9 promoter act: inactive; FLuc modulator: 10.7µM; SMN2 splice up: inactive

How did COc1ccc(C(=O)Nc2ccccc2C(=O)Nc2cccnc2)cc1 do in these assays?
ELG1 genotoxic: inconclusive; NPC1 promoter act: inactive; uPA generation: inactive; Rab9 promoter act: inactive; FLuc modulator: 4.3µM

Results for COc1ccc(CCC(=O)Nc2ccc(-c3noc(-c4ccc(OC)c(OC)c4)n3)cc2)cc1 ?
ELG1 genotoxic: inconclusive; NPC1 promoter act: inconclusive; uPA generation: inactive; Rab9 promoter act: inconclusive; FLuc modulator: inactive; SMN2 splice up: 11µM

How did Cc1cn(CCC(=O)Nc2ccc(N3CCOCC3)cc2)c2ccccc12 do in these assays?
ELG1 genotoxic: inconclusive; NPC1 promoter act: inconclusive; uPA generation: inactive; Rab9 promoter act: inconclusive; FLuc modulator: 13µM

Results for CCCN(C(=O)CSc1n[nH]c(-c2ccc(OC)cc2)n1)c1c(N)n(Cc2ccccc2)c(=O)[nH]c1=O ?
ELG1 genotoxic: inactive; NPC1 promoter act: inactive; uPA generation: inactive; Rab9 promoter act: inactive; FLuc modulator: 11µM

What do the screens show for `Cc1ccccc1OCc1nc(-c2ccc(NC(=O)c3cccs3)cc2)no1`?
ELG1 genotoxic: inconclusive; NPC1 promoter act: inconclusive; uPA generation: inactive; Rab9 promoter act: inconclusive; FLuc modulator: 12µM; SMN2 splice up: inconclusive

Results for O=C(NC1CCCCCC1)C1c2ccccc2C(=O)N1Cc1ccccc1Cl (centres undefined) ?
FLuc modulator: inactive; SMN2 splice up: inactive

Results for O=C(c1ccncc1)N1N=C(c2ccc(Cl)cc2)CC1c1ccccc1O (centres undefined) ?
ELG1 genotoxic: inconclusive; NPC1 promoter act: inactive; uPA generation: inactive; Rab9 promoter act: inactive; FLuc modulator: 17µM
